DT40 TDP1 CPT: DT40-hTDP1 cell growth loss with CPT; chicken DT40 Tdp1-/-;hTDP1 cells + 20 nM CPT, ATP luminescence, 48 h; Potency, µM (top dose mostly 46.2 µM), inactives show at the highest dose activity change, negative = growth inhibition, most hits filed as inhibitors; 12% of 420,000 active; note: potency is the fitted concentration of half-maximal effect; % is set by controls: 0 for no effect and ±100 for the full control effect; nearly all actives have a fitted effect of over 55% in size
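Cell growth measured by CellTiter-Glo luminescence after a minimum 48 h, 37 C compound exposure with 20 nM CPT in Tdp1-knockout DT40 cells stably expressing hTDP1, seeded 400/well; qHTS titration format.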
IL-1B inflam inh: blocks inflammasome-driven IL-1 beta release; THP-1 LPS/ATP IL-1B secretion, AlphaLISA, 16 h; stronger effect = lower value; activity change, % at 57.5 µM; 4.7% of 360,000 active; in the data active = activity change below about -50%; inconclusive = mostly about -30% to -49%; note: % is set by controls: 0 for no effect and ±100 for the full control effect
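Secreted IL-1B measured by AlphaLISA bead assay after 16 h compound exposure of THP-1 cells; compounds (final up to 57.5 uM) added 1 h before LPS (250 ng/mL) and ATP (1.25 mM) stimulation; lower signal means less secretion.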
TGFb SMAD3 inh: inhibitors of TGF-b signaling. Potency, µM (doses to about 46.1 µM), inactives show top-dose activity, negative = inhibition, actives largely listed as inhibitors. HepG2 CAGA-GFP TGF-b/SMAD3 reporter, GFP fluorescence, 18 h; TGF-beta stimulated, 500 pg/mL final. 1.2% of 410,000 active; note: potency is the fitted concentration of half-maximal effect; % is set by controls: 0 for no effect and ±100 for the full control effect; nearly all actives have a fitted effect of over 65% in size
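Inhibition of TGF-beta-driven CAGA-GFP reporter expression in HEPG2 cells is measured by cellular GFP fluorescence after 18 h stimulation with 500 pg/mL recombinant TGF-beta in 1% FBS medium at 37 degrees C.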
DT40 TDP1 no CPT: qHTS for Inhibitors of human tyrosyl-DNA phosphodiesterase 1 (TDP1): qHTS in cells in absence of CPT | DT40 Tdp1-/- hTDP1 cells, no CPT, ATP luminescence, 48 h | Potency, µM (series often up to 46.2 µM), for inactives: at the top dose activity change, negative = growth inhibition, most hits filed as inhibitors | 15% of 420,000 active; note: potency is the fitted concentration of half-maximal effect; % is set by controls: 0 for no effect and ±100 for the full control effect; nearly all actives have a fitted effect of over 55% in size
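Growth kinetics read by CellTiter-Glo luminescence after ≥48 hr at 37 °C. Cells: DT40 Tdp1-/- stably carrying human TDP1, 400 per well, compound exposure in the absence of CPT (DMSO vehicle).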
HepG2 tox: HepG2 cytotoxicity, counter-screen for TGF-b inhibitors; 0.76% of 410,000 active; HepG2 CAGA-GFP viability, ATP luminescence, 18 h; Potency, µM (top dose mostly 46.1 µM), for inactives: at the top dose activity change, negative = cytotoxicity, hits mostly cytotoxic; note: potency is the fitted concentration of half-maximal effect
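HepG2 CAGA-GFP cells (1000/well, DMEM with 1% FBS) received compound, then TGF-beta at 500 pg/mL final, and were incubated 18 hours at 37 degrees C. Viability was read by CellTiter-Glo luminescence. Media-only wells were set as complete cell-killing and DMSO as no toxicity.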
S-ASM inh: blocks human secretory acid sphingomyelinase; placental ASM, HMU-PC fluorogenic substrate, 60 min; AID 504937; Potency, µM (highest dose often 57.5 µM), for the others: at the highest dose activity change, negative = inhibition, most hits filed as inhibitors; 0.006% of 340,000 active; note: potency is the fitted concentration of half-maximal effect
Target sequence (P17405 47-631 limits assumed): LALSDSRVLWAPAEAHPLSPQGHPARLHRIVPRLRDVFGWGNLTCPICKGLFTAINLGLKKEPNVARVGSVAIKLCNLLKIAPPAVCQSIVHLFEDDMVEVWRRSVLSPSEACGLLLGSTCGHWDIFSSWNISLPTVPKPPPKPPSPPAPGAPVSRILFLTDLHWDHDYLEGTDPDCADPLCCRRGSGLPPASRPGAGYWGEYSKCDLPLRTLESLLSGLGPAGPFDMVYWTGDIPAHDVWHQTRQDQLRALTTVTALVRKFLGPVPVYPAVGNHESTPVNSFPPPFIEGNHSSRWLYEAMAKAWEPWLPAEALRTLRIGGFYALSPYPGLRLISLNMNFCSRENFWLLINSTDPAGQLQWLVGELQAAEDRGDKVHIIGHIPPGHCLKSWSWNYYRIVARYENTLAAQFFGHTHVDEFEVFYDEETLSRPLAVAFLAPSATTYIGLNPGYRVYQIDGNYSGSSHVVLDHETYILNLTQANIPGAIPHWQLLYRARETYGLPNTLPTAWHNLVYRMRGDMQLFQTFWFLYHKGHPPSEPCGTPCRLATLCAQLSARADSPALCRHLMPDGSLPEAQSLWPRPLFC
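qHTS format. ASM enzyme prepared from human placenta hydrolyses the fluorogenic substrate HMU-PC0 (9 uM final) over 60 min at 37 °C after a 10 min compound preincubation.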
* = called active by the depositor; ? = inconclusive; · = not tested or not shown; [ ] = dose if it differs, or a comment. The list is not random: actives were taken first. Their share in the collection is about 19%. Unless noted, calls come from the whole dose curve; as a rule, active = well fitted curve in the direction sought with a large enough effect; inconclusive = small, poorly fitted or top-dose-only effect, or another doubt; inactive = no such curve, though single readings can be large; an effect the other way counts as inactive or inconclusive.

SMILES | DT40 TDP1 CPT | IL-1B inflam inh | TGFb SMAD3 inh | DT40 TDP1 no CPT | HepG2 tox | S-ASM inh
CCC(C(=O)OCC(=O)Nc1ccc(F)cc1)c1ccccc1 (centres undefined) | -12.0% | 5.6 | -10.9% | -27.6% | -3.9% | 0.5%
COc1ccc(-c2ccc(C(=O)NCc3ccc(F)c(F)c3)c3occc23)c(C)c1 | ? | -59.1* | -15.7% | ? | -28.4% | ·
CCCCN(C(=O)c1ccc2c(c1)S(=O)(=O)N=C1CCCCCN12)c1c(N)n(CC(C)C)c(=O)[nH]c1=O | -7.8% | 0.0 | -0.4% | 18.4% | 0.2% | 2.6%
O=C(Nc1ccc2nc(-c3cccnc3)[nH]c2c1)C1CCCCC1 | ? | 25.7 | 0.0% | 14.6µM* | 5.7% | 2.2%
Cc1nc(C)c(-c2ccc(SCC(=O)Nc3cccc(Cl)c3)nn2)s1 | 25.9µM* | 2.6 | ? | ? | -31.3% | -6.9%
CC(C)Cc1cc(C(=O)N2CCC(N3CCC(C(=O)N4CCOCC4)CC3)CC2)n[nH]1 | -20.3% | -2.0 | -6.0% | 1.0% | -20.1% | -0.1%
Cc1cccc(CC(=O)NCCN2CCCCC2)c1 | -15.3% | -19.3 | -3.2% | 4.9% | -9.3% | 6.7%
CCc1ncn(CCc2ccccc2OC)c1C(C)C | 3.66µM* | 39.6 | · | 4.61µM* | · | ·
O=C(c1ccc(-n2ccnc2)cc1)N1CCCC(CO)(Cc2cccc(Cl)c2)C1 (centres undefined) | 4.61µM* | -1.3 | -16.1% | ? | -15.9% | -0.5%
COc1ccc(OCCSc2nnc(C)n2-c2ccccc2)cc1 | 29.1µM* | -9.1 | -3.8% | 25.9µM* | -12.5% | -3.1%
COc1ccccc1C(=O)COC(=O)CN1C(=O)C2CC=CCC2C1=O (centres undefined) | 12.7% | 10.6 | 1.4% | -3.5% | 0.0% | 2.6%
CC(=O)Nc1ccc(NC(=O)c2c([N+](=O)[O-])c(C(C)(C)C)nn2C)cc1 | -27.9% | · | -19.1% | ? | 22.5% | -2.3%
CS(=O)(=O)N1CCN(C(=S)NCc2ccc(Cl)cc2)CC1 | 6.9% | -9.2 | -2.1% | -15.9% | -5.1% | 3.5%
Cc1c(C(=O)N2CCCC2(C)C(=O)NCC(C)C)oc2ccccc12 (centres undefined) | -15.1% | 12.3 | 4.9% | -15.1% | 11.1% | ·
COc1cccc(-c2nnc3n(Cc4ccc(C)cc4)c(=O)c4ccccc4n23)c1O | ? | · | -13.8% | 25.9µM* | -23.4% | ·
CCOC(=O)c1cc(-c2ccccc2)n(CC(=O)NC2CCC(C)CC2)c1C (centres undefined) | 14.6µM* | · | 0.0% | 11.6µM* | -3.2% | ·
CCN(CC)S(=O)(=O)c1ccc2oc(C(=O)NCC3COc4ccccc4O3)c(C)c2c1 (centres undefined) | ? | -9.4 | 2.9% | 23.1µM* | -29.3% | -10.4%
Cc1ccc(NC(=O)c2nc(S(=O)(=O)Cc3ccc(F)cc3)ncc2Cl)cc1C | 3.66µM* | · | 5.62µM* | 2.31µM* | 7.08µM* | ·
Cc1cc(C)n2nc(-c3ccc(F)cc3)nc2n1 | -17.5% | 25.3 | 13.1% | -11.0% | -10.9% | -1.0%
Cc1cccc(C2=NOC(=O)/C2=C\c2ccccc2F)c1 | -23.7% | 25.6 | -5.2% | 2.59µM* | 0.7% | 6.5%
CCN1CCN(c2nc3ccccc3n3cnnc23)CC1 | -7.4% | -20.1 | 24.9% | -21.6% | 36.0% | 6.6%
CCOC(=O)c1cc(-c2ccc(C)cc2)n(CC(=O)NC2CCCCCC2)c1C | 23.1µM* | · | ? | ? | -4.4% | ·
Cc1cc(-c2ccccc2)nc(N/N=C/c2ccc(O)cc2)n1 | 11.6µM* | -100.3* | -27.3% | ? | -26.1% | -0.9%
COC(=O)C(NS(N)(=O)=O)C(C)C (centres undefined) | · | · | -20.6% | · | -19.4% | ·
COc1ccc(N2CCN(c3oc(-c4ccccc4C)nc3S(=O)(=O)c3ccccc3)CC2)cc1 | 11.6µM* | · | ? | 9.2µM* | -5.9% | ·

Screening data: PubChem BioAssay, National Center for Advancing Translational Sciences (NCATS)
